We go through 37 compounds from ChEMBL document CHEMBL1157539, “Thousands of chemical starting points for antimalarial lead identification” (Nature, 2010).

For this test, the system named is Plasmodium falciparum. The test is described as follows: GSK_TCMDC: Inhibition of Plasmodium falciparum 3D7 in whole red blood cells, using parasite LDH activity as an index of growth. Test compounds present at 2uM. In kind it is functional.
Compound `C=CCN1C(=O)CN(S(=O)(=O)c2ccc(-n3nc(C)cc3C)cc2)C1=S` registered an Inhibition of 93%. `Cc1[nH]c2ccccc2c1C(=O)C(C)Sc1nnc(-c2ccccc2Br)[nH]1` (configuration not stated) yielded an Inhibition of 100%. Consider `CS(=O)(=O)NCCCNCc1ccc(-c2cccc(-c3nc4cc(C(F)(F)F)ccc4[nH]3)c2)cc1.O=C(O)C(F)(F)F`, for which the Inhibition came to 100%. As for `COc1ccc2nccc([C@@H](O)CN3CCC(NC(=O)Cc4cc5ccccc5s4)CC3)c2c1`, the Inhibition was found to be 92%. `Cc1cc(I)ccc1Nc1nc2nonc2nc1Nc1ccc(I)cc1C` showed an Inhibition of 100%. Turning to `CCN(CCCN1CCCCC1)c1cc(C)nc(Nc2ccc(F)c(C(F)(F)F)c2)n1.O=C(O)C(F)(F)F`, the Inhibition was 100%. `COc1ccc(-c2cn3c(C(=O)Nc4ccccc4Cl)c(-c4ccccc4)c4c3n2CCCC4)cc1` registered an Inhibition of 100%. The compound `Cc1[nH]c(C)c(-c2ccc(-c3cccc(OC(F)(F)F)c3)nc2)c(=O)c1Cl` registered an Inhibition of 98%.

Consider `COc1ccc(NC(=O)[C@H](C)Nc2cc(C)nc(NCC3CCCCC3)n2)cc1.O=C(O)C(F)(F)F`, for which the Inhibition came out at 92%.

`O=c1cc(NCCCNCc2ccc(C(F)(F)F)c(F)c2)[nH]c2ccccc12` came in with an Inhibition of 93%. Take `CCc1cn2c3c(cc(C(=O)N[C@@H](Cc4cccc(F)c4)[C@H](O)CNC4CC4)cc13)N(C)S(=O)(=O)CC2.O=CO`: the Inhibition worked out at 98%. The compound `Cc1cc(N/N=C/c2cccc([N+](=O)[O-])c2)c2ccccc2n1` yielded an Inhibition of 100%. As for `CCOC(=O)Nc1cc(-c2csc(N=C(N)N)n2)cc([N+](=O)[O-])c1`, the Inhibition came out at 100%. `O=C(NC1CCN(Cc2ccsc2)CC1)c1ccc(-c2cccc(C(F)(F)F)c2)s1.O=C(O)C(F)(F)F` registered an Inhibition of 88%. On to `COc1ccc(-c2cc(C(=O)Nc3ccc(CCCN(C)Cc4ccc(OC)c(OC)c4)cc3)c3ccccc3n2)cc1`, for which the Inhibition turned out to be 92%. `Cl.N#Cc1ccc2c(c1)CCN(CCC1CCC(NC(=O)/C=C/c3ccc(Cl)c(Cl)c3)CC1)CC2` (configuration not stated) showed an Inhibition of 100%. With `O=[N+]([O-])c1ccc(-c2ccc(C=NNc3nc(Nc4ccccc4)nc(Nc4ccccc4)n3)o2)cc1`, the Inhibition is listed as 91%. Regarding `Cc1nc(-c2cccc(C(=O)N(Cc3cncn3Cc3cccc(C(F)(F)F)c3)CC3CC3)c2)cs1`, the Inhibition came out at 97%. The figure for `CC1(C)[C@H]2CC[C@@H](CNc3nc(NCCc4c[nH]cn4)nc(Nc4ccc5c(c4)OCO5)n3)[C@@H]1C2` is 100%; for `SC(=Nc1ccc2c(c1)OCCO2)NN=Cc1ccccn1` it is 82%. To `CCCCCCCCCCN1C(=O)C2C(CCCCNC(C)=O)NC3(C(=O)N(Cc4ccc(C(C)(C)C)cc4)c4ccccc43)C2C1=O` (configuration not stated) belongs 86%; to `COc1ccc2nccc([C@@H](O)CN3CCC(NC(=O)c4cc5c(Cl)cc(Cl)cc5[nH]4)CC3)c2c1`, 100%. In turn, `Cc1cc(N[C@@H](Cc2ccccc2)C(=O)Nc2ccccc2)nc(NCCN2CCCC2)n1.O=C(O)C(F)(F)F` yielded an Inhibition of 94%. As for `Cc1ccccc1CNc1noc(-c2sccc2Br)n1`, the Inhibition is on record as 99%. In turn, `Cc1[nH]cnc1Cc1ccc2c(c1O)c1ccccc1n2C` had an Inhibition of 90%. As for `CC(C)(C)NS(=O)(=O)c1cc(C(=O)N2CCC(CCN3CCC(O)(c4cccc(C(F)(F)F)c4)CC3)(c3cccc(F)c3)CC2)c(Cl)cc1F`, the Inhibition is reported as 88%. The figure for `CCN(CC)CCCC(C)Nc1ccnc2ccc(OC)cc12.Cl.O` (configuration not stated) is 100%; for `Cc1cc(N2CCCC2)nc(Nc2ccc(NC(=O)c3ccccc3F)cc2)n1` it is 98%. Turning to `COc1cccc2c(C)cc(NCc3ccc(Cl)cc3)nc12`, the Inhibition is on record as 97%. As to `Cl.N#Cc1ccc2c(c1)CCN(CCC1CCC(NC(=O)Nc3ccnc4ccccc34)CC1)C2` (configuration not stated), the Inhibition turned out to be 100%.

`O=C(C=Cc1cn(-c2ccccc2)nc1-c1cccs1)N1CCN(c2ccncc2)CC1` showed an Inhibition of 100%. For the compound `Cc1cccc2nc(-c3ccc(-c4cccc(CNCCCNS(C)(=O)=O)c4)cc3)[nH]c12.O=C(O)C(F)(F)F`, the Inhibition was 99%. In turn, `NC(=S)Cc1ccc2c(c1)OCO2` displayed an Inhibition of 96%. `Cl.Nc1c2c(nc3ccc(NC(=O)Cc4ccccc4)cc13)CCCC2` returned an Inhibition of 100%.

In turn, `Cc1cc(C)c(NC(=O)NC2CCN(CCCCCNC(=O)/C=C/c3ccc(Cl)c(Cl)c3)CC2)c(C)c1` displayed an Inhibition of 100%. Take `Cl.Oc1ccc(Nc2nc(N3CCCC3)c3ccccc3n2)cc1`: the Inhibition is recorded as 100%. Consider `CCCSc1nc2c(c(=O)n1Cc1ccco1)C1(CCCCC1)Cc1ccccc1-2`, for which the Inhibition stood at 100%.
